Sampled rows, rich in hits. Any-hit rate of the full collection: about 2.3%.
697 NFkB inh: inhibitors of PMA/ionomycin-induced NF-kB reporter, 697 cells, primary screen, B-cell NF-kB inhibitor project, cell-based, luminescence, uHTS; inhibition, % at 4 µM; 697 B-cell NF-kB luciferase reporter, 16 h; 330,000 compounds, 0.33% hits; in the data active = inhibition above about 35%
Jurkat NFkB inh: inhibitors of induced NF-kB luciferase reporter, primary screen, TCR NF-kB activation inhibitor project, cell-based, luminescence, uHTS; Jurkat, PMA/ionomycin-induced NF-kB luciferase reporter; inhibition, % at 4 µM; 330,000 compounds, 0.53% hits; in the data active = inhibition above about 50%
EBV LMP1 NFkB: EBV LMP1-driven NF-kappaB luciferase reporter inhibitors, primary screen, cell-based, luminescence, single point; LMP1-induced NF-kappaB luciferase reporter cells; inhibition, % at 12.5 µM; 350,000 compounds, 0.69% hits; AID 504558, 2011; in the data active = inhibition above about 41%; inconclusive = no clear call, values can overlap the other calls
Gli-Sufu block: Gli-Sufu pathway antagonists, primary screen, luciferase luminescence, Sufu-KO-LIGHT cells, uHTS | inhibition, % at 5 µM | 340,000 compounds, 0.74% hits | Sufu-KO-LIGHT fibroblasts, Gli luciferase reporter luminescence;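 active = inhibition above about 55%, limit read from the data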
Shn3 3UTR inh: reduction of Shn3 3'UTR firefly luciferase signal, primary screen, Schnurri-3 inhibitor project, cell-based, Clone20 osteoblasts, set 2; inhibition, % at 12.5 µM; 360,000 compounds, 0.52% hits; Clone20 osteoblast Shn3 3'UTR firefly luciferase, 24 h; AID 588674, 2011;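 active = mean inhibition of at least 75% with every replicate also reaching 75%; inconclusive = mean inhibition at least 75% but some replicate below; inactive = mean inhibition below 75%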
MITF TRPM1 inh: inhibitors of MITF-dependent TRPM1 promoter reporter, primary screen, cell-based, SK-MEL-5, single point, luciferase; inhibition, % at 12.5 µM; SK-MEL-5 TRPM1 promoter luciferase, 24 h; 330,000 compounds, 0.83% hits;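 active = mean inhibition across replicates of 60% or more, whatever share of single replicates reaches that level; inconclusive = some that reach 60%, reason not given; inactive = mean inhibition across replicates below 60%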
Each line names hits and unclear results; the compound was inactive in the other large screens; ! = not active in a repeat.

O=[N+]([O-])c1ccc(/C=N/n2c(CO)nc3ccccc32)s1	MITF TRPM1 inh 72
COc1ccccc1C=NN=C(NN=Cc1ccccc1OC)NN=Cc1ccccc1OC	MITF TRPM1 inh 88 (no result: 697 NFkB inh, Jurkat NFkB inh)
CC1(C)Cc2c(sc3c2c(=O)n(Cc2ccccc2)c2nncn32)CO1	EBV LMP1 NFkB 54 (no result: 697 NFkB inh, Jurkat NFkB inh)
C/C(=N/NC(=O)c1ccc2nc[nH]c2c1)c1cccs1	EBV LMP1 NFkB 51.9
Nc1c(Cl)ncnc1N/N=C/c1ccnc2ccccc12	none
CS(=O)(=O)c1ccc(C(=O)OCC(=O)Nc2cccnc2Cl)cc1[N+](=O)[O-]	Shn3 3UTR inh 94
Cc1ccc(C)c(N2C(=O)CC(Cc3ccccc3)C2=O)c1 (configuration not stated)	EBV LMP1 NFkB 75
COCCCNC(=O)CCSc1ccc(C)cc1	none
CCCCCCC#Cc1ccc2c(c1)COc1c3ccccc3nn1-2	Shn3 3UTR inh 90
Cc1cc(C(=O)COC(=O)c2cc(O)c3ccccc3c2O)c(C)n1CC1CCCO1 (configuration not stated)	MITF TRPM1 inh inconclusive (no result: 697 NFkB inh, Jurkat NFkB inh)
COC(=O)c1cn[nH]c1NC(=S)Nc1ccccc1C	none
COc1ccc(-c2ccc3c(c2)S(=O)(=O)c2cccc(C(=O)NCCOc4ccccc4Cl)c2C3=O)cc1OC	MITF TRPM1 inh 69
CCOC(=O)c1c(N)nn(C(=O)C(C)(C)C)c1-c1ccccc1	none
COCc1cc(C)nc(N2CCN(Cc3ccccc3)CC2)c1C#N	none
Cc1ccc(CS(=O)(=O)c2ncc(Cl)c(C(=O)Nc3nnc(C(C)C)s3)n2)cc1	Shn3 3UTR inh 95, MITF TRPM1 inh 79
COc1ccc(/C=N/Nc2cc(C)nc3ccccc23)cc1	Gli-Sufu block 55, MITF TRPM1 inh 78
CCOC(=O)c1ccc(N2C(=O)CC(N3CCN(C/C=C/c4ccccc4)CC3)C2=O)cc1 (configuration not stated)	none (no result: 697 NFkB inh, Jurkat NFkB inh)
CC1CCCCN1S(=O)(=O)c1cnc(Cl)c(Br)c1 (configuration not stated)	none
Nc1c(C(=O)N2CCOCC2)sc2nc3c(cc12)CCCC3	EBV LMP1 NFkB 56.5
O=C(CSc1nnc(-c2cccc(S(=O)(=O)N3CCOCC3)c2)n1C1CCCCCC1)NCc1ccccc1	EBV LMP1 NFkB 47
Cc1ccc(Cn2c(=N)n(CC(O)c3ccco3)c3ccccc32)cc1 (configuration not stated)	none
Cc1ccc(NS(=O)(=O)c2ccccc2F)cc1S(=O)(=O)N1CCCCC1	none (no result: MITF TRPM1 inh)
Cc1c(N=Cc2cc(Br)cc(Br)c2O)cccc1C(=O)O	EBV LMP1 NFkB 68
COc1ccc(C(=O)c2sc3nc(-c4ccccc4)ccc3c2N)cc1	none
O=C(/C=C/c1cccc([N+](=O)[O-])c1)c1ccc([N+](=O)[O-])o1	Shn3 3UTR inh 97, MITF TRPM1 inh 99 (no result: 697 NFkB inh, Jurkat NFkB inh)
COC(=O)c1[nH]c2c(c1C)C(=O)CC(c1ccc(C)cc1)C2 (configuration not stated)	none
COc1ccc2oc(C(=O)Nc3ccc(S(=O)(=O)N(C)C4CCN(C)CC4)cc3)c(C)c2c1	MITF TRPM1 inh 85
N#CC1=C(N)Oc2cc3c(cc2C1c1ccc(Cl)cc1)OCO3 (configuration not stated)	none
CC(=O)OCC(=O)[C@H]1CC[C@H]2[C@@H]3CCC4=CC(=O)CC[C@]4(C)[C@H]3CC[C@]12C	none
COc1ccc(CNC(=O)OCc2nccnc2C(=O)Nc2ccc(Br)cn2)cc1	none
CCCc1ccc(C(=O)O/N=C(\N)c2ccccn2)cc1	EBV LMP1 NFkB 69, MITF TRPM1 inh 73
CCOC(=O)N1CCC(N2C(=O)c3ccccc3C2Nc2cc(Cl)c(OC)cc2OC)CC1 (configuration not stated)	EBV LMP1 NFkB 75
COc1ccc(-n2cnnc2SCC(=O)Nc2ccc(C(N)=O)cc2)cc1	none
O=C(N/N=C/c1c(O)ccc2ccccc12)C(=O)N1CCCC1	Shn3 3UTR inh 81.8 (no result: 697 NFkB inh, Jurkat NFkB inh, Gli-Sufu block, MITF TRPM1 inh)
Cc1ccc(NC(=O)C2CCCN(S(=O)(=O)c3c(C)noc3C)C2)cc1 (configuration not stated)	Shn3 3UTR inh 85
Cc1ccc2c(c1)c(C1=c3ccccc3=NC1=O)c(O)n2C	Shn3 3UTR inh 96.4
O=C1OCC2=C1C(c1ccc3c(c1)OCO3)c1cc3c(cc1O2)OCO3 (configuration not stated)	EBV LMP1 NFkB 59 (no result: 697 NFkB inh, Jurkat NFkB inh)
Oc1ccc2ccccc2c1C=NNc1ccccn1	EBV LMP1 NFkB 57.6 (no result: 697 NFkB inh, Jurkat NFkB inh)
Cc1cccc(C)c1NC(=O)CN(C)CC(=O)Nc1ccccc1Oc1ccccc1	EBV LMP1 NFkB 62.9
CC(C)c1nnc(NC(=O)c2nc(S(=O)(=O)Cc3ccccc3F)ncc2Cl)s1	none (no result: EBV LMP1 NFkB, Shn3 3UTR inh, MITF TRPM1 inh)
CC(C)(C)c1nc2c(s1)CCc1onc(-c3ccc(Br)cc3)c1-2	EBV LMP1 NFkB 43
Cc1cc(C)c2nc3sc(C(=O)N4CCOCC4)c(N)c3cc2c1	EBV LMP1 NFkB 50.8
CCCOc1ccc(S(=O)(=O)N2CCCC2)cc1[N+](=O)[O-]	none
O=C(Nc1ccc(F)cc1F)N1CCN(C(=O)c2ccco2)CC1	none
CS(=O)(=O)c1ccc(C(=O)OCC(=O)N2CCN(CCC3CCCCC3)CC2)cc1[N+](=O)[O-]	Shn3 3UTR inh 96 (no result: 697 NFkB inh, Jurkat NFkB inh, EBV LMP1 NFkB, Gli-Sufu block, MITF TRPM1 inh)
O=C(Nc1nnc(SCc2ccc(F)cc2)s1)c1cccnc1Cl	none
O=C(Nc1nnc(CCN2CCCCC2)s1)c1ccc(Br)cc1	none
CCOC(=O)Cc1csc(/N=C/c2c(O)n(-c3ccc(C)c(C)c3)c(=O)c3ccccc23)n1	MITF TRPM1 inh 66
Cc1noc(C(=O)NCc2ccccc2)c1Cl	none
Cc1cccc2c(N=NC(=O)C(C)n3cnc4ccccc4c3=O)c(O)[nH]c12 (configuration not stated)	none
Cc1cc(C(=O)NCCCN2CCN(C3CCCCC3)CC2)n(-c2ccccc2)n1	none
O=Cc1cc2cc3c(cc2nc1Cl)OCCO3	none (no result: EBV LMP1 NFkB, Shn3 3UTR inh, MITF TRPM1 inh)
CCOc1ccc(S(=O)(=O)N2CCC(C(=O)NCCc3ccc(S(N)(=O)=O)cc3)CC2)cc1	EBV LMP1 NFkB 49
CCOC(=O)c1c[nH]c(=O)c(Br)c1O	EBV LMP1 NFkB 61
COC(=O)C1=C(C(=O)c2ccccc2)C(c2ccccc2)n2nnnc2N1 (configuration not stated)	EBV LMP1 NFkB 63
CCc1ccc(NC(=S)NNC(=O)c2ccccc2OC(F)F)cc1	none (no result: EBV LMP1 NFkB, Gli-Sufu block, Shn3 3UTR inh, MITF TRPM1 inh)

Compound activity from PubChem BioAssay.
